Measured values: the supplement of paper PMC10849652
The full data set covers some 7,900 targets. This sample favours those with a hit. About 0.6% of all pairs of compound and target were hits.

Columns and labels:
Assay in all cases: log2 fold change, soluble protein after heating vs DMSO (PISA); higher = thermal stabilisation; K562 cells, 10 uM, 30 min; active = over 0.2 and 3.5 SD of the protein, either way, in both replicates (recomputed)
[1] = compound: C1=CC=C(C=C1)[C@H](COC2=CC3=C(C=C2)NC(=O)N3)NC(=O)C4=CC=CN(C4=O)CC5=CC(=C(C=C5)F)F
Method in brief: (§1)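 K562 cells at 2×10^6 cells/mL were exposed to 10 μM compound for 30 min, then aliquots were heated for 3 min across 48°C-58°C, pooled, and extracted in PBS containing 0.5% NP-40 at 4°C. The supernatant after 21,000xg for 90 min was taken as soluble protein and measured by TMTpro 16plex LC-MS/MS with channel sums equalised. Thermal stability is reported relative to control samples, with values from duplicates. Fold changes are given on a log2 scale.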

[2] = compound: CC1=C(SC2=C1C(=N[C@H](C3=NN=C(N32)C)CC(=O)N)C4=CC=C(C=C4)Cl)C
Method in brief: as §1

[3] = compound: CC1=C2C(=CC=C1)N=C(N(C2=O)C3=CC=CC=C3C)CN4C=NC5=C(N=CN=C54)N
Method in brief: as §1

[4] = compound: Cc1sc2c(c1C)C(c1ccc(Cl)cc1)=N[C@@H](CC(=O)OC(C)(C)C)c1nnc(C)n1-2
Method in brief: as §1

[5] = compound: c1ccc([C@@H]2C[C@H]2NC2CCNCC2)cc1
Method in brief: as §1

Chain of UniProt P29692 (P29692 whole entry, looked up): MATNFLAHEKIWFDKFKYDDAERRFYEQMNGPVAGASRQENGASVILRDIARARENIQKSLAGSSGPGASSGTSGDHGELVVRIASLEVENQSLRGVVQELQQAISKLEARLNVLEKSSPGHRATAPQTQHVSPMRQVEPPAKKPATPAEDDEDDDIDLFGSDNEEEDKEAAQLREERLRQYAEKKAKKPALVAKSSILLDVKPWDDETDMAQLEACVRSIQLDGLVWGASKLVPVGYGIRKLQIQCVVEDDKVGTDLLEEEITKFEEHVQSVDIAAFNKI
Chain of UniProt Q14320 (Q14320 whole entry, looked up): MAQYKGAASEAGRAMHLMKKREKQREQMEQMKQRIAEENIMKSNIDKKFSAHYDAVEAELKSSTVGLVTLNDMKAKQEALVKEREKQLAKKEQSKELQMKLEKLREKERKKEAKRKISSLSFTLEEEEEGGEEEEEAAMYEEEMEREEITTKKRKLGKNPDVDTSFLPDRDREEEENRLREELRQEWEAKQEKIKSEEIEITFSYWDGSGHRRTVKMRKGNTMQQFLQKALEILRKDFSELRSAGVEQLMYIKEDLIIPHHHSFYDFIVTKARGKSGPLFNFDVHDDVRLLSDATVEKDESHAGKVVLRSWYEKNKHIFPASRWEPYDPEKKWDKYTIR
Chain of UniProt Q9H4H8 (Q9H4H8 whole entry, looked up): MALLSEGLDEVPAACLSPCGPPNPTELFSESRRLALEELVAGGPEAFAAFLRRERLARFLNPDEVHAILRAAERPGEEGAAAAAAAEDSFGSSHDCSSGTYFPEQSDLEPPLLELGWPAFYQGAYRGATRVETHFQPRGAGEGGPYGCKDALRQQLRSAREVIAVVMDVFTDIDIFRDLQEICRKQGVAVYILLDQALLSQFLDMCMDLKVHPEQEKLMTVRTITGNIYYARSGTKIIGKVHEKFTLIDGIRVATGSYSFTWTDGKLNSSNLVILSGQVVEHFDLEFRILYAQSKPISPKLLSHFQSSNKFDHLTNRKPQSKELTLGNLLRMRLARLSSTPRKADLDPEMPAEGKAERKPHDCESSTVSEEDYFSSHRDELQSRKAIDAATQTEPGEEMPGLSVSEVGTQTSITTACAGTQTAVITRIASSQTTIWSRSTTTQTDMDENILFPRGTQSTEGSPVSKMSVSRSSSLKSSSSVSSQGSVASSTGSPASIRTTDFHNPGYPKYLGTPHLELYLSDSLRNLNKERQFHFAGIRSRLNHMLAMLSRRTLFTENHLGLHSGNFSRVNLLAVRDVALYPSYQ
Chain of UniProt P49366 (P49366 whole entry, looked up): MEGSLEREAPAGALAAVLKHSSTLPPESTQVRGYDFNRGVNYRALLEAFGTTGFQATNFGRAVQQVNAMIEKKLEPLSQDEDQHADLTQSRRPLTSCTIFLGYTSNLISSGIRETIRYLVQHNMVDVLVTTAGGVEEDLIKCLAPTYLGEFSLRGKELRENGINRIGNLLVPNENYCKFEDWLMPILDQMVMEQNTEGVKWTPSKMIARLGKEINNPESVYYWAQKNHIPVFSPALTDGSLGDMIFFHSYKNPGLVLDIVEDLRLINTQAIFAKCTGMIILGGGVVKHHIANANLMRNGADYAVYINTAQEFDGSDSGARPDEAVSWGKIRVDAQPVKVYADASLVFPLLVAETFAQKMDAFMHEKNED
Chain of UniProt O75822 (O75822 whole entry, looked up): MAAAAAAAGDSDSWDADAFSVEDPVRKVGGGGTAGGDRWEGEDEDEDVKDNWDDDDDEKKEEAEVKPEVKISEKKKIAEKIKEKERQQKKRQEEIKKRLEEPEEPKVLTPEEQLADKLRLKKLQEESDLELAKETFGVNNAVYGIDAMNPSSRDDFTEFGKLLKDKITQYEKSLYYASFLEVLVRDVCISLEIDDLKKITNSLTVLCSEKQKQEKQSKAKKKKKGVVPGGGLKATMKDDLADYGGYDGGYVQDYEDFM
Chain of UniProt P34913 (P34913 whole entry, looked up): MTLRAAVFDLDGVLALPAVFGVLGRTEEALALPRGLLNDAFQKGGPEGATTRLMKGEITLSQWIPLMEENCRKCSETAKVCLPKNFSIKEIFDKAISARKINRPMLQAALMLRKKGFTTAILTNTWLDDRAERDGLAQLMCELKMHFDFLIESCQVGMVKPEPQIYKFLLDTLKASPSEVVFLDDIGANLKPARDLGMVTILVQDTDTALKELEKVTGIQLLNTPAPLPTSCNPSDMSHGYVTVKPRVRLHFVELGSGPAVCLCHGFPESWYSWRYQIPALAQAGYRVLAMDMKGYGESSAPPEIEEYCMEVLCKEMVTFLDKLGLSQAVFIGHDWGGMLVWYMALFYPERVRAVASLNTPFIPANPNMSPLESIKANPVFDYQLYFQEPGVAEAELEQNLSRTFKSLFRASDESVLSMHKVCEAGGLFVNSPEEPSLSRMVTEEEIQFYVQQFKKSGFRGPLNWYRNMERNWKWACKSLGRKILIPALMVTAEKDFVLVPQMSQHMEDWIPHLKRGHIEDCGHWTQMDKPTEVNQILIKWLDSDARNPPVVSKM
Chain of UniProt O60231 (O60231 whole entry, looked up): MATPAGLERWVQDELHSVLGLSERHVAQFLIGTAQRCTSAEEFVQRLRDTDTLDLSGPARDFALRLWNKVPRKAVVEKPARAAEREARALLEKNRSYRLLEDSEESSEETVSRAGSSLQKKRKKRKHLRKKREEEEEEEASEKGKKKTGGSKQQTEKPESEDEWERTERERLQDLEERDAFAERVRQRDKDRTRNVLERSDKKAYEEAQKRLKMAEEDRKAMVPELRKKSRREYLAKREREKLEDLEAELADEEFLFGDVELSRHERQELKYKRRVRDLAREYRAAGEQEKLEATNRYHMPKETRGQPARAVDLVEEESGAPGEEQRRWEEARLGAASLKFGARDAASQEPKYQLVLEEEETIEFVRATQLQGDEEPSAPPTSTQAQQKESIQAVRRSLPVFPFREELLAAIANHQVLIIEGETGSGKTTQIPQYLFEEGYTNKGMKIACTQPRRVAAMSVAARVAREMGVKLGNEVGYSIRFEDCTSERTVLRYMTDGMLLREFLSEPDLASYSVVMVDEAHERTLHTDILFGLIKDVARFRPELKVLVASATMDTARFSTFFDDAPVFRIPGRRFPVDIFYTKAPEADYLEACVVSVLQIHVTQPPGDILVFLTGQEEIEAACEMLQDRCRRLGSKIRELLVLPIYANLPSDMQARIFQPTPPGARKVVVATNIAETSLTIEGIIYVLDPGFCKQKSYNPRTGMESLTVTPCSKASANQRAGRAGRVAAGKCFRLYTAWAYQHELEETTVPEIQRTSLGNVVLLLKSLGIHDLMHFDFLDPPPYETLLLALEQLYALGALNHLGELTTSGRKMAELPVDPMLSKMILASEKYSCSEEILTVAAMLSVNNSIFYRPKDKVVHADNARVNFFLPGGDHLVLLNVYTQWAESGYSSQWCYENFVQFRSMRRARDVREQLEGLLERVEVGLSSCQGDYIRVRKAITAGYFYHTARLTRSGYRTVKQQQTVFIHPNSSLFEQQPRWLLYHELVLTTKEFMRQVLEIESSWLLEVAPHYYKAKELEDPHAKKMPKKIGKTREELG
Chain of UniProt Q8N612 (Q8N612 whole entry, looked up): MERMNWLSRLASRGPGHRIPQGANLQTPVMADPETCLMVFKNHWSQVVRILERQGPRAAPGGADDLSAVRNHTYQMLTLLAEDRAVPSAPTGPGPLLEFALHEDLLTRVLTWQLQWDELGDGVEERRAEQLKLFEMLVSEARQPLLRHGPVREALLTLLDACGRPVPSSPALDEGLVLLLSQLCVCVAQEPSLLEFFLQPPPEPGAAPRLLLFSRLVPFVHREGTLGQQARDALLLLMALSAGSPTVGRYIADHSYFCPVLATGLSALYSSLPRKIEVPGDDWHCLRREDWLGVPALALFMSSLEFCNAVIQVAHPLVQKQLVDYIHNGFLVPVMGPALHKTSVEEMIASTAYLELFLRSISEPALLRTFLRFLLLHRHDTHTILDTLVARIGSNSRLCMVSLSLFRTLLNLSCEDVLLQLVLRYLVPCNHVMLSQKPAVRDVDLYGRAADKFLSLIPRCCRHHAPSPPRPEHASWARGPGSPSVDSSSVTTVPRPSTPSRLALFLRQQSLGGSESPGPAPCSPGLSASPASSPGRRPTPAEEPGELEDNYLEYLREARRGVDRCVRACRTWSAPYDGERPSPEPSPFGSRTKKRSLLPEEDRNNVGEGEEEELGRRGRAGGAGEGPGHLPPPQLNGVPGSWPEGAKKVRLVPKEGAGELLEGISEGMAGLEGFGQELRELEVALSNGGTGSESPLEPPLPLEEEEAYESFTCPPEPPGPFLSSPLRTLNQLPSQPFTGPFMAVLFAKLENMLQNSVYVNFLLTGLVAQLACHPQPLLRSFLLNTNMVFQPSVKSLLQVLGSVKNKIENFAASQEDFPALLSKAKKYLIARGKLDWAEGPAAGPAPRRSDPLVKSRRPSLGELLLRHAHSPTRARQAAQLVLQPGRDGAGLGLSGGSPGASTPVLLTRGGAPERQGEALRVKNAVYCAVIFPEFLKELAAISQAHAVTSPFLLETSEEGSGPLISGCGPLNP
Chain of UniProt P09668 (P09668 whole entry, looked up): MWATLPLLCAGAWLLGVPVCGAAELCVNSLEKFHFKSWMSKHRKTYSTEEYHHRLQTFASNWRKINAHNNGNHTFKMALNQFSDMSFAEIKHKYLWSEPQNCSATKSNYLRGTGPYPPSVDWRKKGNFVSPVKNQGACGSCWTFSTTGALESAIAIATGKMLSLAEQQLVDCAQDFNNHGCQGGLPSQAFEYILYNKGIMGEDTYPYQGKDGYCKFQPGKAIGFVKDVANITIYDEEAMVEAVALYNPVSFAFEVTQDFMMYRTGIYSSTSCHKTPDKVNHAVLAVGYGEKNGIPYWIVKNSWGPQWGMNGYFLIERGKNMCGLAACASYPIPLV
Chain of UniProt Q8N128 (Q8N128 whole entry, looked up): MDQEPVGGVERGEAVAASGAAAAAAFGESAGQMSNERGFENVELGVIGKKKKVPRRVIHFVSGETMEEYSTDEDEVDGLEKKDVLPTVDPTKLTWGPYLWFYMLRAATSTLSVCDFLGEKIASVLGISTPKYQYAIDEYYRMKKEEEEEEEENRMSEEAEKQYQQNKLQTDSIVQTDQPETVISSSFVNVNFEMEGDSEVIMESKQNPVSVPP

Target	log2 fold change [1]	log2 fold change [2]	log2 fold change [3]	log2 fold change [4]	log2 fold change [5]
DDOST (UniProt P39656)	0.018 (inactive)	-0.009 (inactive)	-0.078 (inactive)	-0.022 (inactive)	0 (inactive)
FAM114A2 (UniProt Q9NRY5)	-0.046 (inactive)	0.047 (inactive)	0.018 (inactive)	0.033 (inactive)	0.006 (inactive)
EFCAB14 (UniProt O75071)	0.045 (inactive)	-0.293 (active)	0.016 (inactive)	0.018 (inactive)	0.321 (inactive)
DHFR (UniProt P00374)	-0.077 (inactive)	-0.014 (inactive)	0.083 (inactive)	0.058 (inactive)	0.396 (inactive)
EBNA1BP2 (UniProt Q99848)	0.118 (inactive)	-0.378 (inactive)	-0.269 (inactive)	0.306 (inactive)	-0.045 (inactive)
EIF3J (UniProt O75822)	-0.034 (inactive)	0.025 (inactive)	-0.004 (inactive)	-0.041 (inactive)	-0.035 (inactive)
EOGT (UniProt Q5NDL2)	0.013 (inactive)	-0.074 (inactive)	0.056 (inactive)	-0.032 (inactive)	0.077 (inactive)
DUS2 (UniProt Q9NX74)	0.024 (inactive)	0.055 (inactive)	0.109 (inactive)	-0.087 (inactive)	-0.023 (inactive)
DAB2 (UniProt P98082)	-0.039 (inactive)	0.051 (inactive)	0.1 (inactive)	0.121 (inactive)	0.094 (inactive)
CUX1 isoform 3 (UniProt P39880)	0 (inactive)	0.025 (inactive)	0.034 (inactive)	-0.009 (inactive)	0.016 (inactive)
DSN1 (UniProt Q9H410)	0.02 (inactive)	0.016 (inactive)	0.059 (inactive)	0.045 (inactive)	-0.054 (inactive)
DENND10 (UniProt Q8TCE6)	0.035 (inactive)	0.083 (inactive)	0.103 (inactive)	0.057 (inactive)	-0.008 (inactive)
FAM83D (UniProt Q9H4H8)	-0.068 (inactive)	0.027 (inactive)	0 (inactive)	0.045 (inactive)	0.06 (inactive)
EXOC4 (UniProt Q96A65)	-0.05 (inactive)	0.052 (inactive)	0.015 (inactive)	0.081 (inactive)	-0.049 (inactive)
DIP2A (UniProt Q14689)	-0.03 (inactive)	0.042 (inactive)	-0.149 (inactive)	0.019 (inactive)	-0.078 (inactive)
DDX46 (UniProt Q7L014)	-0.059 (inactive)	0.09 (inactive)	0.184 (inactive)	-0.064 (inactive)	0 (inactive)
DNAJB1 (UniProt P25685)	-0.019 (inactive)	0.015 (inactive)	0.066 (inactive)	-0.003 (inactive)	-0.026 (inactive)
EEF1B2 (UniProt P24534)	-0.037 (inactive)	-0.002 (inactive)	0.036 (inactive)	0.026 (inactive)	-0.034 (inactive)
ECH1 (UniProt Q13011)	-0.072 (inactive)	0.161 (inactive)	0.086 (inactive)	-0.114 (inactive)	-0.046 (inactive)
DHRS1 (UniProt Q96LJ7)	0.241 (inactive)	0.015 (inactive)	0.216 (inactive)	0.321 (inactive)	0.013 (inactive)
DHRS7B (UniProt Q6IAN0)	0.054 (inactive)	0.032 (inactive)	-0.001 (inactive)	-0.018 (inactive)	-0.013 (inactive)
DBR1 (UniProt Q9UK59)	0.023 (inactive)	0 (inactive)	0 (inactive)	0.017 (inactive)	0.057 (inactive)
DHX16 (UniProt O60231)	-0.024 (inactive)	0.007 (inactive)	0.059 (inactive)	-0.003 (inactive)	0.017 (inactive)
FAM160A2 isoform 2 (UniProt Q8N612)	-0.027 (inactive)	-0.054 (inactive)	0.343 (inactive)	0.148 (inactive)	-0.344 (inactive)

Target	log2 fold change [1]	log2 fold change [2]	log2 fold change [3]	log2 fold change [4]	log2 fold change [5]
FAM177A1 isoform 2 (UniProt Q8N128)	-0.073 (inactive)	0.047 (inactive)	0.17 (inactive)	-0.002 (inactive)	0.028 (inactive)
ETNK1 (UniProt Q9HBU6)	0 (inactive)	0.044 (inactive)	0.071 (inactive)	-0.092 (inactive)	0.022 (inactive)
DTWD2 (UniProt Q8NBA8)	-0.011 (inactive)	0.125 (inactive)	0.064 (inactive)	0.043 (inactive)	-0.036 (inactive)
DNM2 (UniProt P50570)	-0.023 (inactive)	0.044 (inactive)	0.078 (inactive)	-0.027 (inactive)	-0.036 (inactive)
DCAF13 (UniProt Q9NV06)	0.105 (inactive)	-0.221 (inactive)	-0.152 (inactive)	0.128 (inactive)	0 (inactive)
DOHH (UniProt Q9BU89)	0.218 (inactive)	0.072 (inactive)	-0.062 (inactive)	0.031 (inactive)	-0.088 (inactive)
FAM122A (UniProt Q96E09)	0.008 (inactive)	-0.055 (inactive)	-0.022 (inactive)	0.158 (inactive)	0.083 (inactive)
ERLIN1 (UniProt O75477)	-0.007 (inactive)	-0.036 (inactive)	0.002 (inactive)	-0.038 (inactive)	-0.026 (inactive)
EEF1AKNMT (UniProt Q8N6R0)	-0.146 (inactive)	0.049 (inactive)	0.121 (inactive)	0.028 (inactive)	-0.063 (inactive)
DNAJC1 (UniProt Q96KC8)	-0.024 (inactive)	0.054 (inactive)	0.08 (inactive)	-0.015 (inactive)	0.052 (inactive)
CTSZ (UniProt Q9UBR2)	-0.003 (inactive)	0.009 (inactive)	0.032 (inactive)	0.039 (inactive)	-0.01 (inactive)
CTSH (UniProt P09668)	0 (inactive)	-0.046 (inactive)	-0.038 (inactive)	-0.035 (inactive)	0.055 (inactive)
ERCC2 (UniProt P18074)	0 (inactive)	-0.025 (inactive)	-0.044 (inactive)	-0.104 (inactive)	0.05 (inactive)
EPHX2 (UniProt P34913)	-0.015 (inactive)	0.091 (inactive)	0.052 (inactive)	0.143 (inactive)	-0.002 (inactive)
CYBA (UniProt P13498)	0.007 (inactive)	0.034 (inactive)	-0.013 (inactive)	0.027 (inactive)	0.031 (inactive)
EEF1D isoform 2 (UniProt P29692)	-0.031 (inactive)	0.003 (inactive)	0.073 (inactive)	0.012 (inactive)	-0.011 (inactive)
DNAJB12 (UniProt Q9NXW2)	-0.044 (inactive)	0.027 (inactive)	0.081 (inactive)	-0.011 (inactive)	0.011 (inactive)
CYFIP1 (UniProt Q7L576)	0.009 (inactive)	0.005 (inactive)	-0.009 (inactive)	-0.005 (inactive)	-0.029 (inactive)
FAM50A (UniProt Q14320)	-0.026 (inactive)	0.032 (inactive)	0.033 (inactive)	-0.025 (inactive)	0.007 (inactive)
DHPS (UniProt P49366)	-0.014 (inactive)	0.013 (inactive)	-0.014 (inactive)	0.013 (inactive)	0.081 (inactive)
DCUN1D1 (UniProt Q96GG9)	-0.011 (inactive)	0.064 (inactive)	0.073 (inactive)	-0.033 (inactive)	0.003 (inactive)
DPYSL2 (UniProt Q16555)	-0.012 (inactive)	0.072 (inactive)	0.093 (inactive)	0.01 (inactive)	0.014 (inactive)
ESS2 (UniProt Q96DF8)	0.04 (inactive)	-0.06 (inactive)	-0.096 (inactive)	0.018 (inactive)	0.075 (inactive)
